Measurements reported in ChEMBL document CHEMBL1961873, “Compounds: GSK PKIS; Assays: Nanosyn kinase panel” (2012).

What was measured:
[1] = target: T1, Serine/threonine-protein kinase D2 (Homo sapiens) (UniProt Q9BZL6); details: at 1 µM;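 also: mean value of PRKD2 inhibition, from the GSK PKIS screening panel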
T1 sequence (whole entry): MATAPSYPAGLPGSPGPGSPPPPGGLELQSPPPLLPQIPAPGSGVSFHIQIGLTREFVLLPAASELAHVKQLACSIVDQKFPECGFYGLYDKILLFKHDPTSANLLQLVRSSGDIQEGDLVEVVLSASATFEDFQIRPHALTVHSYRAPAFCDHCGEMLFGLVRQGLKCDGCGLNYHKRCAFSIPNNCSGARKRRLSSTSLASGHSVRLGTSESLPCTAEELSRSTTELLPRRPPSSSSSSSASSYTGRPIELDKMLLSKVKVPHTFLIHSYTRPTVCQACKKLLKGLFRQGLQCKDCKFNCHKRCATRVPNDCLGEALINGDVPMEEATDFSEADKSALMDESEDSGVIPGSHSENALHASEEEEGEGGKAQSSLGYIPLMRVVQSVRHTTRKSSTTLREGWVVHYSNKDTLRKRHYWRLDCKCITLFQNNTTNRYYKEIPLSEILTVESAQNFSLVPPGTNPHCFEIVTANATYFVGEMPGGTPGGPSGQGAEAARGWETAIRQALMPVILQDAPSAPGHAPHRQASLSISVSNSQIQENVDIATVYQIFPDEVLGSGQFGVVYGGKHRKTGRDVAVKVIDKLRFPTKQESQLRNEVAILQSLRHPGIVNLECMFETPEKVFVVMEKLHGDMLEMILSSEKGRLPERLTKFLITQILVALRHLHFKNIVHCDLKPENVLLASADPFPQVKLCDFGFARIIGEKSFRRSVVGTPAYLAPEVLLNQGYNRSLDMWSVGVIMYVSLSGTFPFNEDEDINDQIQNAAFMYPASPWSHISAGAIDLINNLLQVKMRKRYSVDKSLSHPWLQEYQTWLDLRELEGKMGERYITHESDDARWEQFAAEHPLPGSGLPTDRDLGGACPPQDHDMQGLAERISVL

[2] = target: T2, Serine/threonine-protein kinase D3 (Homo sapiens) (UniProt O94806); details: at 0.1 µM
T2 sequence (whole entry): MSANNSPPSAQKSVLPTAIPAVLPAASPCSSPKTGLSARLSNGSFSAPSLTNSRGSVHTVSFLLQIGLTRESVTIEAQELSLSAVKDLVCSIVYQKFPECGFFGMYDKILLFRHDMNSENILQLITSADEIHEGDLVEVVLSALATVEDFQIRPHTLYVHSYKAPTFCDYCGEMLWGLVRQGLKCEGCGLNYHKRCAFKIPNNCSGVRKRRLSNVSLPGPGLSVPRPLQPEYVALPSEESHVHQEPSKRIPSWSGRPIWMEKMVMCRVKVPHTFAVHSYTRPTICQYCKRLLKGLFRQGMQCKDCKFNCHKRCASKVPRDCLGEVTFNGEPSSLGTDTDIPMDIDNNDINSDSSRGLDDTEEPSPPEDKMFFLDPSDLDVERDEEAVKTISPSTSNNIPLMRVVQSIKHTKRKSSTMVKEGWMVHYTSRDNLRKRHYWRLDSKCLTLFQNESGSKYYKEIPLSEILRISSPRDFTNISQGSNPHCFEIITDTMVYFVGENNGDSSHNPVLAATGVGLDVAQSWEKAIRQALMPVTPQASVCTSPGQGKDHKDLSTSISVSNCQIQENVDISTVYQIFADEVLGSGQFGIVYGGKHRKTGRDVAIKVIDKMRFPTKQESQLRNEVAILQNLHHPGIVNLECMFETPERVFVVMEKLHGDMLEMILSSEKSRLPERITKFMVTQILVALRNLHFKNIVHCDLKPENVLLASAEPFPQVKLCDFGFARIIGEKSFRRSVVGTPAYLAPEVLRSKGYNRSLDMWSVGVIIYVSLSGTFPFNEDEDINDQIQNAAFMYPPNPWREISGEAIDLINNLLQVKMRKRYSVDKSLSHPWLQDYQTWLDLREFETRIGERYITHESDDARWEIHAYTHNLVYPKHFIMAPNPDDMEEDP

[3] = target: T2, Serine/threonine-protein kinase D3 (Homo sapiens); details: at 1 µM
[4] = target: T3, cGMP-dependent protein kinase 1 (Homo sapiens) (UniProt Q13976); details: at 0.1 µM
T3 sequence (whole entry): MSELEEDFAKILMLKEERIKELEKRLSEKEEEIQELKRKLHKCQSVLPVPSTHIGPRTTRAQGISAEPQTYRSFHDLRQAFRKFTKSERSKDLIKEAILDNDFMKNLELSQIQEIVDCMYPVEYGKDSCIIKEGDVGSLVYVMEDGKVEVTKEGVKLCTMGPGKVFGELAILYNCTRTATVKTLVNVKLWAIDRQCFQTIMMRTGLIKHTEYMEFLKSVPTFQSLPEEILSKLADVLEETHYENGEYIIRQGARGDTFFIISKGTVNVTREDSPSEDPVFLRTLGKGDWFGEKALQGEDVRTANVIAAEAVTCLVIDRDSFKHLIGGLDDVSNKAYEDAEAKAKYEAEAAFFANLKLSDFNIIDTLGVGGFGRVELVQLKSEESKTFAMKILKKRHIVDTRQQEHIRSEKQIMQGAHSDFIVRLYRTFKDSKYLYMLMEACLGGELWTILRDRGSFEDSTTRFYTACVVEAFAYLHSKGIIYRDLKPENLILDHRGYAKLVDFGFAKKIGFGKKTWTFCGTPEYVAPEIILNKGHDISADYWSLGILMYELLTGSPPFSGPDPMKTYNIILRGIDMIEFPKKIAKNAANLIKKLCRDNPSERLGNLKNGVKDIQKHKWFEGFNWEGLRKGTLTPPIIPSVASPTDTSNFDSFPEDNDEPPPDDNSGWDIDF

[5] = target: T3, cGMP-dependent protein kinase 1 (Homo sapiens); details: at 1 µM
[6] = target: T4, cGMP-dependent protein kinase 2 (Homo sapiens) (UniProt Q13237); details: at 0.1 µM
T4 sequence (whole entry): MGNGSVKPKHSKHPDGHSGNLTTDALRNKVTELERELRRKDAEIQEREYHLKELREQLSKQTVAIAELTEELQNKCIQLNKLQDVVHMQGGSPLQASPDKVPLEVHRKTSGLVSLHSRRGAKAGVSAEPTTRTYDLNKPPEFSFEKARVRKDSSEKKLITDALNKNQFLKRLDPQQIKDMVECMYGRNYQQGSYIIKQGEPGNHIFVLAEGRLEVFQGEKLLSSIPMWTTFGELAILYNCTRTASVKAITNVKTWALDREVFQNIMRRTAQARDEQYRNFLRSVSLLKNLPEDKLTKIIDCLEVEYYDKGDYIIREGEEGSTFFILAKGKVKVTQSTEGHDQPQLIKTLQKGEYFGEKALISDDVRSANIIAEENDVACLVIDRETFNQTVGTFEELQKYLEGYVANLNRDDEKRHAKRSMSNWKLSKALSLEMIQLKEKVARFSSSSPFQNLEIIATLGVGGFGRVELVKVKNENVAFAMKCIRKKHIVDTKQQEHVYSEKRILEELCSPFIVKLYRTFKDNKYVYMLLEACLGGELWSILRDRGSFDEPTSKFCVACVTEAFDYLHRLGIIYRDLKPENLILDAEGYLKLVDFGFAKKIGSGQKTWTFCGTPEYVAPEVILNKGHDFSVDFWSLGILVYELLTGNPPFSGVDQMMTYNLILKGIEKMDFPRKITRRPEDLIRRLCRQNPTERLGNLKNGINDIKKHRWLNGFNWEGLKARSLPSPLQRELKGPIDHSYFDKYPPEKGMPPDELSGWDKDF

[7] = target: T4, cGMP-dependent protein kinase 2 (Homo sapiens); details: at 1 µM
[8] = target: T5, cAMP-dependent protein kinase catalytic subunit PRKX (Homo sapiens) (UniProt P51817); details: at 0.1 µM
T5 sequence (whole entry): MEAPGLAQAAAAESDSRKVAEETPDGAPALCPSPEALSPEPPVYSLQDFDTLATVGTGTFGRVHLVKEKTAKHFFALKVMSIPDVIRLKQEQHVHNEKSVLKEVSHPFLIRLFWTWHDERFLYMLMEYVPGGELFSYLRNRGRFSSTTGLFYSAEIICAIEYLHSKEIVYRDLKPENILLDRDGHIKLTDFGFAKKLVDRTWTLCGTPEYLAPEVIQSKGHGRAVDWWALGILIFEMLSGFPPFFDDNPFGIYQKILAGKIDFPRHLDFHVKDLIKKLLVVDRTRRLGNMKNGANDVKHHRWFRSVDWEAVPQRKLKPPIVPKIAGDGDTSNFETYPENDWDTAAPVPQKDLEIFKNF

[9] = target: T5, cAMP-dependent protein kinase catalytic subunit PRKX (Homo sapiens); details: at 1 µM
[10] = target: Rho-associated protein kinase 1 (Homo sapiens) (UniProt Q13464); details: at 0.1 µM;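 also: values are mean percent inhibition of ROCK1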
Sequence of Rho-associated protein kinase 1 (Homo sapiens) (Q13464 2-1354 limits assumed): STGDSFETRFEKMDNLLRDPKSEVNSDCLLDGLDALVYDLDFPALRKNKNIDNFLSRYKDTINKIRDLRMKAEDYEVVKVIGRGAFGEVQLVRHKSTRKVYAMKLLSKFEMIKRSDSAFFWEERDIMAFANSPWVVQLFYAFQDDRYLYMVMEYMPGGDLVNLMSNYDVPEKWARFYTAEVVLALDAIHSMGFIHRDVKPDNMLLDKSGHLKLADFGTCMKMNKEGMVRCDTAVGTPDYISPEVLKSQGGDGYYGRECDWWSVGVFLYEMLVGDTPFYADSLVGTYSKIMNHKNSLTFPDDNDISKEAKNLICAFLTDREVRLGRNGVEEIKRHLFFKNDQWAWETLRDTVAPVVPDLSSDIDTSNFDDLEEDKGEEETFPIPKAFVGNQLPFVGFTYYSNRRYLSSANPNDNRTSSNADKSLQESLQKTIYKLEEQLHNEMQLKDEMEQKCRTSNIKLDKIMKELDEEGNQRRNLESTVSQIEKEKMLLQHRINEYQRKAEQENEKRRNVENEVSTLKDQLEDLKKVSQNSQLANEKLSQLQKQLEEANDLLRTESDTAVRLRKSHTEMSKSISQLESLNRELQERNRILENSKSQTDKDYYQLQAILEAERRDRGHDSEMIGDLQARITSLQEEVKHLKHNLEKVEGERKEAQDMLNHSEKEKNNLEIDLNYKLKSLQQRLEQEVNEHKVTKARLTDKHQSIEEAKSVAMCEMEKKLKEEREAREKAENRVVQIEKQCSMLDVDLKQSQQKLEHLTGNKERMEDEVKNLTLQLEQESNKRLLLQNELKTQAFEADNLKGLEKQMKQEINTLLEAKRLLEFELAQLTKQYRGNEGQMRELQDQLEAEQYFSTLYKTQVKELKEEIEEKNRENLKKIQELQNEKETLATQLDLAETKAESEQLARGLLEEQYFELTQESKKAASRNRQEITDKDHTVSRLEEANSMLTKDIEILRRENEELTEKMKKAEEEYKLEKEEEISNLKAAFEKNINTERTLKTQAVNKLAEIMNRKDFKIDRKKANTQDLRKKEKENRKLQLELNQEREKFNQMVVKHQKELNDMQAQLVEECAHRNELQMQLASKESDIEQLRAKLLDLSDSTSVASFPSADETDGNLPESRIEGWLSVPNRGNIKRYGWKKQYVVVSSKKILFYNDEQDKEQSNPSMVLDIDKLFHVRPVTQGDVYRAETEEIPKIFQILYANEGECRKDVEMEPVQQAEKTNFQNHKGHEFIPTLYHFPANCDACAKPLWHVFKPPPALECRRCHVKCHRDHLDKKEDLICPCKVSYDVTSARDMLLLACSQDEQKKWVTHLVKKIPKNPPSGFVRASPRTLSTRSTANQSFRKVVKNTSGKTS

| Compound | inhibition [1] [%] | inhibition [2] [%] | inhibition [3] [%] | inhibition [4] [%] | inhibition [5] [%] | inhibition [6] [%] | inhibition [7] [%] | inhibition [8] [%] | inhibition [9] [%] | inhibition [10] [%] |
| --- | --- | --- | --- | --- | --- | --- | --- | --- | --- | --- |
| CN(C)c1cc2c(Nc3ccc4nc(Cc5ccccc5)[nH]c4c3)ncnc2cn1 | 5.15 | 5.52 | 6.09 | 5.01 | 6.25 | 2.1 | 4.22 | 2.16 | 2.25 | 5.7 |
| CS(=O)(=O)CCN(CC#N)Cc1ccc(-c2ccc3ncnc(Nc4ccc(OCc5cccc(F)c5)c(Cl)c4)c3c2)o1 | -4.76 | -2.15 | -3.08 | 2.42 | 3.06 | 0.52 | 0.66 | 1.58 | 1.54 | 0.99 |
| CCn1c(-c2nonc2N)nc2c(C#CC(C)(C)O)nc(CN3CCCC3)cc21 | 6.86 | 1.31 | 6.41 | 4.4 | 10.7 | 5.6 | 37.8 | 10.5 | 42 | 0.15 |
| Nc1nc(-c2ccccn2)c(-c2ccc3ncccc3n2)s1 | 3.27 | 3.61 | 3.13 | 0.89 | 3.86 | 1.67 | 6 | 1.03 | 1.92 | 0.46 |
| COc1ccc(-c2ccncc2)cc1C(N)=O | 5.71 | 5.67 | 11.1 | 4.34 | 13.7 | 2.97 | 17 | 2.9 | 3.27 | 2.65 |
| COc1cc(C)c(NC(=O)CN(C)C)cc1Nc1nc(Nc2cccc(F)c2C(N)=O)c2cc[nH]c2n1 | 31.9 | 3.99 | 38.4 | 1.52 | 4.26 | 1.95 | 2.22 | -0.65 | -1.72 | 0.5 |
| NC(=O)c1ccc(-c2nc(-c3ccccn3)c(-c3ccc4c(c3)OCO4)[nH]2)cc1 | 6.06 | 2.14 | 5.59 | 0.18 | 3.55 | 1.83 | 3.18 | 1.66 | 2.01 | 0.07 |
| O=C1NC(=O)C(c2cccc(Cl)c2)=C1Nc1ccc(O)c(Cl)c1 | 3.16 | 0.75 | 1.47 | 0.66 | 2.21 | 1.23 | 5.33 | -0.43 | -1.53 | 0.21 |
